Measurements reported in the supplement of paper PMC9942566.
± gives the standard deviation of the averaged measurements.

Each molecule was assayed on Serratia marcescens K904 PosmB-luxCDABE reporter (pMQ747) (assay: PosmB-lux reporter fold induction (RLU/OD600 relative to no-compound control), highest over Biolog concentrations; higher = stronger reporter activation). Settings: ΔrcsB mutant CMS5177; 4 h.
Method: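 Serratia marcescens K904 (wild type) or its isogenic ΔrcsB mutant, carrying the Rcs-dependent PosmB-luxCDABE reporter plasmid pMQ747, was grown in LB at OD600 0.1 in Biolog Phenotype MicroArray plates PM11-20 for 4 h at 30-32°C. Each compound is present at 3-4 proprietary concentrations (not stated); per the Fig. S1 legend the value given is the highest fold over those wells. Three independent trials.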

| SMILES | PosmB-lux reporter fold induction |
| --- | --- |
| CCn1cc(C(=O)O)c(=O)c2cc(F)c(N3CCNCC3)nc21 [Enoxacin] (Biolog plate: PM11, well positions: E5-8) | 1.45 ± 0.3 |
| COc1ccc(C[C@H](N)C(=O)N[C@H]2[C@@H](O)[C@H](n3cnc4c(N(C)C)ncnc43)O[C@@H]2CO)cc1 [Puromycin] (Biolog plate: PM15, well positions: F9-12) | 3.56 ± 1.7 |
| O=[Si](O)O [sodium metasilicate] (Biolog plate: PM18, well positions: E1-4) | 0.928 ± 0.32 |
| O=C(O)c1cn(C2CC2)c2cc(N3CCNCC3)c(F)cc2c1=O [ciprofloxacin] (Biolog plate: PM20, well positions: D5-8) | 1.49 ± 0.33 |
| Cc1ccccc1C(OCCN(C)C)c1ccccc1 (stereo not given) [orphenadrine] (Biolog plate: PM20, well positions: B1-4) | 1.4 ± 0.12 |
| Nc1ccc2cc3ccc(N)cc3nc2c1 [proflavine] (Biolog plate: PM20, well positions: D1-4) | 1.91 ± 0.49 |
| OCC(O)CS (stereo not given) [thioglycerol] (Biolog plate: PM19, well positions: H5-8) | 1.08 ± 0.56 |
| Nc1ccc(S(=O)(=O)Nc2ncccn2)cc1 [Sulfadiazine] (Biolog plate: PM12, well positions: E5-8) | 1.84 ± 0.29 |
| CC1(C)S[C@@H]2[C@H](NC(=O)Cc3ccccc3)C(=O)N2[C@H]1C(=O)O [Penicillin G] (Biolog plate: PM12, well positions: A2-4) | 1.02 ± 0.19 |
| c1ccc(-c2ccccn2)nc1 [2,2'-Dipyridyl] (Biolog plate: PM13, well positions: B5-8) | 1.71 ± 1.3 |
| Nc1ccc(S(N)(=O)=O)cc1 [sulfanilamide] (Biolog plate: PM16, well positions: B5-8) | 1.59 ± 0.33 |
| [Cl-].[Li+] [lithium chloride] (Biolog plate: PM17, well positions: F1-4) | 2.92 ± 1 |
| OB(O)O [Boric acid] (Biolog plate: PM14, well positions: C1-4) | 23.8 ± 12 |
| O=C(OC[C@H]1O[C@@H](OC(=O)c2cc(O)c(O)c(OC(=O)c3cc(O)c(O)c(O)c3)c2)[C@H](OC(=O)c2cc(O)c(O)c(OC(=O)c3cc(O)c(O)c(O)c3)c2)[C@@H](OC(=O)c2cc(O)c(O)c(OC(=O)c3cc(O)c(O)c(O)c3)c2)[C@@H]1OC(=O)c1cc(O)c(O)c(OC(=O)c2cc(O)c(O)c(O)c2)c1)c1cc(O)c(O)c(OC(=O)c2cc(O)c(O)c(O)c2)c1 [tannic acid] (Biolog plate: PM17, well positions: F9-12) | 0.888 ± 0.24 |
| N[C@@H]1CONC1=O [D-Cycloserine] (Biolog plate: PM15, well positions: B1-4) | 1.43 ± 0.18 |
| CCCCCCCCCCCC[N+](C)(C)CCCS(=O)(=O)[O-] [lauryl sulfobetaine] (Biolog plate: PM19, well positions: G1-4) | 1.4 ± 0.45 |
| CO[C@@H]1[C@@H](OC(N)=O)[C@@H](O)[C@H](Oc2ccc3c(O)c(NC(=O)c4ccc(O)c(CC=C(C)C)c4)c(=O)oc3c2C)OC1(C)C [Novobiocin] (Biolog plate: PM12, well positions: D9-12) | 2.74 ± 1.3 |
| Nc1ccc(S(=O)(=O)Nc2ccc(Cl)nn2)cc1 [sulfachloro-pyridazine] (Biolog plate: PM17, well positions: C5-8) | 1.63 ± 0.15 |
| CN(C)[C@@H]1C(O)=C(C(N)=O)C(=O)[C@@]2(O)C(O)=C3C(=O)c4c(O)cccc4[C@@](C)(O)[C@H]3C[C@@H]12 [Tetracycline] (Biolog plate: PM12, well positions: A5-8) | 1.12 ± 0.097 |
| CO[C@H]1/C=C/O[C@@]2(C)Oc3c(C)c(O)c4c(O)c(c(/C=N/N5CCN(C)CC5)c(O)c4c3C2=O)NC(=O)/C(C)=C\C=C\[C@H](C)[C@H](O)[C@@H](C)[C@@H](O)[C@@H](C)[C@H](OC(C)=O)[C@@H]1C [Rifampicin] (Biolog plate: PM12, well positions: H5-8) | 17.2 ± 8.3 |

| SMILES | PosmB-lux reporter fold induction |
| --- | --- |
| C[n+]1cc2c3c(ccc2c2ccc4cc5c(cc4c21)OCO5)OCO3 [Sanguinarine] (Biolog plate: PM14, well positions: A9-12) | 1.14 ± 0.32 |
| NC(=O)N/N=C/c1ccc([N+](=O)[O-])o1 [5-Nitro-2-furaldehyde semicarbazone] (Biolog plate: PM15, well positions: E5-8) | 3.61 ± 0.9 |
| Cc1cc(NS(=O)(=O)c2ccc(N)cc2)no1 [Sulfa-methoxazole] (Biolog plate: PM12, well positions: G5-8) | 1.9 ± 1.2 |
| O=C(O)/C=C/c1ccccc1 [cinnamic acid] (Biolog plate: PM19, well positions: C9-12) | 1.17 ± 0.32 |
| Oc1c(Cl)cc(Cl)c(Cl)c1Cc1c(O)c(Cl)cc(Cl)c1Cl [hexa-chlorophene] (Biolog plate: PM20, well positions: E9-12) | 0.997 ± 0.31 |
| CC1(C)S[C@@H]2[C@H](NC(=O)[C@H](NC(=O)N3CCNC3=O)c3ccccc3)C(=O)N2[C@H]1C(=O)O [Azlocillin] (Biolog plate: PM13, well positions: B1-4) | 1.27 ± 0.56 |
| Cn1c(=O)c2c(ncn2C)n(C)c1=O [caffeine] (Biolog plate: PM17, well positions: H5-8) | 1.52 ± 0.34 |
| Cc1cc(N)c2ccccc2[n+]1CCCCCCCCCC[n+]1c(C)cc(N)c2ccccc21 [Dequalinium chloride] (Biolog plate: PM13, well positions: A5-8) | 1.05 ± 0.21 |
| O=c1ccc2ccccc2o1 [coumarin] (Biolog plate: PM19, well positions: A9-12) | 0.853 ± 0.16 |
| CO[C@@]1(NC(=O)C(C(=O)O)c2ccc(O)cc2)C(=O)N2C(C(=O)O)=C(CSc3nnnn3C)CO[C@@H]21 (stereo not given in full) [Moxalactam] (Biolog plate: PM13, well positions: H5-8) | 1.94 ± 0.81 |
| Cc1noc(NS(=O)(=O)c2ccc(N)cc2)c1C [sulfisoxazole] (Biolog plate: PM18, well positions: C5-8) | 1.5 ± 0.35 |
| CCc1cc(C(N)=S)ccn1 [ethionamide] (Biolog plate: PM17, well positions: B9-12) | 0.857 ± 0.29 |
| C[C@H]1c2cccc(O)c2C(=O)C2=C(O)[C@]3(O)C(=O)C(C(N)=O)=C(O)[C@@H](N(C)C)[C@@H]3[C@@H](O)[C@@H]21 [Doxycycline] (Biolog plate: PM13, well positions: C5-8) | 1.91 ± 0.69 |
| O=C(O)c1ccccc1S [Thiosalicylic acid] (Biolog plate: PM17, well positions: A9-12) | 0.982 ± 0.15 |
| [Cl][Cu][Cl] [Cupric chloride] (Biolog plate: PM13, well positions: H1-4) | 1.06 ± 0.1 |
| CO[C@H]1/C=C/O[C@@]2(C)Oc3c(C)c(O)c4c(O)c(cc(O)c4c3C2=O)NC(=O)/C(C)=C\C=C\[C@H](C)[C@H](O)[C@@H](C)[C@@H](O)[C@@H](C)[C@H](OC(C)=O)[C@@H]1C [rifamycin SV] (Biolog plate: PM16, well positions: E9-12) | 35.4 ± 1.7 |
| CN(C)[C@@H]1C(O)=C(C(N)=O)C(=O)[C@@]2(O)C(O)=C3C(=O)c4c(O)ccc(Cl)c4[C@@H](O)[C@H]3C[C@@H]12 [Demeclocycline] (Biolog plate: PM11, well positions: D5-8) | 1.59 ± 0.14 |
| CCCCCCCCCCCC[N+](C)(C)C [Dodecyltrimethyl ammonium bromide] (Biolog plate: PM12, well positions: H9-12) | 1.97 ± 0.62 |
| C/C=C/C=C/C(=O)O [sorbic acid] (Biolog plate: PM16, well positions: H9-12) | 4.84 ± 2.9 |
| Nc1ccc(S(=O)(=O)Nc2nccs2)cc1 [Sulfathiazole] (Biolog plate: PM12, well positions: F5-8) | 1.89 ± 0.35 |
